Screening results (PubChem)
An excerpt weighted towards active compounds, which were near 17% of everything screened.
HT1080 IDH1KD tx: HT-1080 IDH1 knockdown cell toxicity (counter line) | 2% of 360,000 active | HT-1080 IDH1 knockdown viability, ATP luminescence, 48 h | Potency, µM (top dose mostly 46.1 µM), for inactives: at the top dose activity, negative = toxicity, hits mostly cytotoxic | AID 686971;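 further: 0% = DMSO wells and -100% = cell-free medium wells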
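Luminescent ATP read-out (CellTiter-Glo, 10 min at room temperature) after 48 h compound exposure at 37 °C gave viability of IDH1-knockdown HT-1080 cells. Activity was normalised to DMSO and cell-free wells, then fitted as concentration-response curves.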
HT1080NT lethal: kills 2HG-producing HT-1080-NT fibrosarcoma cells. HT-1080-NT fibrosarcoma viability, CellTiter-Glo ATP luminescence, 48 h. Potency, µM (doses to about 46.1 µM), for the others: at the top dose activity, negative = less viability, usual class: cytotoxic. 1.6% of 360,000 active;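 further: NT is the 2HG producing partner of a matched IDH1 knockdown line; 0% = DMSO-treated cells and -100% = media-only wells without cells; nearly all actives have a fitted effect of over 55% in size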
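Viability of the 2HG-overproducing fibrosarcoma line after 48 hours of compound exposure at 37 degrees C was determined by luminescence with CellTiter-Glo, and concentration-effect curves were then fitted and categorized.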
HepG2 tox: HepG2 cytotoxicity, counter-screen for TGF-b inhibitors. HepG2 CAGA-GFP viability, ATP luminescence, 18 h. Potency, µM (highest dose often 46.1 µM), for inactives: at the highest dose activity change, negative = cytotoxicity, actives largely listed as cytotoxic. 0.76% of 410,000 active
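HepG2 CAGA-GFP cells (1000/well, DMEM with 1% FBS) received compound, then TGF-beta at 500 pg/mL final, and were incubated 18 hours at 37 degrees C. Viability was read by CellTiter-Glo luminescence. Media-only wells were set as complete cell-killing and DMSO as no toxicity.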
TDP1 cell noCPT: qHTS for Inhibitors of human tyrosyl-DNA phosphodiesterase 1 (TDP1): qHTS in cells in absence of CPT; Potency, µM (doses to about 46.2 µM), without a hit: at the highest dose activity change, negative = growth inhibition, most hits filed as inhibitors; AID 686978, 2013; 15% of 420,000 active; DT40 Tdp1-/- hTDP1 cells, no CPT, ATP luminescence, 48 h; further: on the % scale 0 is the no-effect control and ±100 the full control effect; nearly all actives have a fitted effect of over 55% in size
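Growth kinetics read by CellTiter-Glo luminescence after ≥48 hr at 37 °C. Cells: DT40 Tdp1-/- stably carrying human TDP1, 400 per well, compound exposure in the absence of CPT (DMSO vehicle).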
TGFb inhibitor: inhibitors of TGF-b signaling; HepG2 CAGA-GFP TGF-b/SMAD3 reporter, GFP fluorescence, 18 h; TGF-beta stimulated, 500 pg/mL final; Potency, µM (titrated, usually from 46.1 µM), for inactives: at the top dose activity, negative = inhibition, usual class: inhibitors; 1.2% of 410,000 active; AID 588855; further: on the % scale 0 is the no-effect control and ±100 the full control effect; nearly all actives have a fitted effect of over 65% in size
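First, reporter cells (HEPG2 CAGA-GFP) rested 2 h at 37 degrees C. Next, compounds were pinned in and TGF-beta added to 500 pg/mL final. After 18 h, GFP was imaged per cell and summed per well.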
DT40 TDP1 CPT: DT40-hTDP1 cell growth loss with CPT; AID 686979; 12% of 420,000 active; chicken DT40 Tdp1-/-;hTDP1 cells + 20 nM CPT, ATP luminescence, 48 h; Potency, µM (titrated, usually from 46.2 µM), for inactives: at the top dose activity change, negative = growth inhibition, most hits filed as inhibitors; further: on the % scale 0 is the no-effect control and ±100 the full control effect; nearly all actives have a fitted effect of over 55% in size
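Chicken DT40 Tdp1-/- cells complemented with human TDP1, 400 cells/well, exposed to compounds plus 20 nM camptothecin for at least 48 h at 37 C; viability read as ATP content by CellTiter-Glo luminescence.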
Numbers without * were called inactive; [ ] = remark or other dose. The call rests on the fitted dose curve; in most records, active means well fitted curve in the direction sought with a large enough effect; inconclusive means small, poorly fitted or top-dose-only effect, or another doubt; inactive means no such curve, though single readings can be large; an effect the other way counts as inactive or inconclusive. Potency means the concentration at half of the fitted maximal effect.

Screening CN(c1ccccc1)S(=O)(=O)c1ccc(C(=O)NCc2ccccc2F)cc1 returned HT1080 IDH1KD tx -8%, HT1080NT lethal -7%, HepG2 tox -4%, TDP1 cell noCPT inconclusive, TGFb inhibitor -1% and DT40 TDP1 CPT inconclusive.
Screening O=C(O)c1cccnc1SC1CC(=O)N(c2cccc(C(F)(F)F)c2)C1=O (configuration not stated) returned HT1080 IDH1KD tx 10%, HT1080NT lethal 1%, HepG2 tox 0%, TDP1 cell noCPT -2%, TGFb inhibitor -7% and DT40 TDP1 CPT -5%.
For CCC(=O)Nc1ccc2c(c1)OC[C@@H](C)N(Cc1ccccc1F)C[C@@H](C)[C@@H](OC)CN(C)C2=O the results were HT1080 IDH1KD tx 16%, HT1080NT lethal 11%, TDP1 cell noCPT -15% and DT40 TDP1 CPT -29%.
`O=C(COC(=O)c1ccccc1O)NC12CC3CC(CC(C3)C1)C2` gave HT1080 IDH1KD tx -3%, HT1080NT lethal 1%, HepG2 tox -6%, TDP1 cell noCPT 18µM*, TGFb inhibitor 5% and DT40 TDP1 CPT 12µM*.
`CCN(CC)S(=O)(=O)c1cccc(C(=O)Oc2cccc(NC(=O)c3cccs3)c2)c1` gave HT1080 IDH1KD tx 17%, HT1080NT lethal 16%, HepG2 tox -30%, TDP1 cell noCPT inconclusive, TGFb inhibitor -5% and DT40 TDP1 CPT inconclusive.
`CCOC(=O)c1ccc(NC(=O)c2nc[nH]c2C(=O)NCCCCCNC(=O)OC(C)(C)C)cc1` gave HT1080 IDH1KD tx -2%, HT1080NT lethal -2%, HepG2 tox -15%, TDP1 cell noCPT 18µM*, TGFb inhibitor 4% and DT40 TDP1 CPT inconclusive.
O=C(c1cc(S(=O)(=O)N2CCOCC2)ccc1F)N(Cc1nnc(-c2ccccc2Cl)o1)C1CC1 was read as HT1080 IDH1KD tx 0%, HT1080NT lethal -1%, HepG2 tox -16%, TDP1 cell noCPT inconclusive, TGFb inhibitor -4% and DT40 TDP1 CPT inconclusive.
c1ccc(-c2cccc(-c3ccccn3)n2)nc1 was read as HT1080 IDH1KD tx 0.28µM*, HT1080NT lethal inconclusive, HepG2 tox -56%, TDP1 cell noCPT 3.7µM*, TGFb inhibitor 42% and DT40 TDP1 CPT 2.1µM*.
COc1cccc(-n2c(SCC(=O)Nc3cc(C)on3)nc3c([nH]c4ccccc43)c2=O)c1 was read as HT1080 IDH1KD tx -29%, HT1080NT lethal -3%, HepG2 tox -18%, TDP1 cell noCPT inconclusive, TGFb inhibitor -10% and DT40 TDP1 CPT inconclusive.
`O=C(Nc1ccc2nc(SCC(=O)N3CCCC3)sc2c1)c1cccc(F)c1` gave HepG2 tox -11%, TDP1 cell noCPT 15µM*, TGFb inhibitor 0% and DT40 TDP1 CPT 21µM*.
Screening CCC(C)(C)n1nnnc1C(c1ccc2ncccc2c1)N1CCCCCC1 (configuration not stated) returned HT1080 IDH1KD tx 17%, HT1080NT lethal 11%, HepG2 tox -13%, TDP1 cell noCPT inconclusive, TGFb inhibitor -5% and DT40 TDP1 CPT 11µM*.
`Cc1cccc(NC(=O)CN2C(=O)S/C(=C\c3cc(C)n(C)c3C)C2=O)c1` gave HT1080 IDH1KD tx -4%, HT1080NT lethal -13%, HepG2 tox -51%, TDP1 cell noCPT 18µM*, TGFb inhibitor inconclusive and DT40 TDP1 CPT -22%.
`Nc1ccc2ccccc2c1C(=O)c1ccccc1` gave HT1080 IDH1KD tx -21%, HT1080NT lethal -21%, HepG2 tox -2%, TDP1 cell noCPT inconclusive, TGFb inhibitor 8% and DT40 TDP1 CPT -6%.
`CCOC(=O)C1(C)CCCN1C(=O)c1csnn1` (configuration not stated) gave HT1080 IDH1KD tx -2%, HT1080NT lethal 15%, HepG2 tox 15%, TDP1 cell noCPT 12%, TGFb inhibitor 18% and DT40 TDP1 CPT -11%.
CC(C)Oc1ccc(C(=O)NCc2cccs2)cc1 was read as HT1080 IDH1KD tx -3%, HT1080NT lethal -6%, HepG2 tox 3%, TDP1 cell noCPT inconclusive, TGFb inhibitor 9% and DT40 TDP1 CPT inconclusive.
`CCOc1ccc(/C=C/C(=O)c2ccccc2)cc1OC` gave HT1080 IDH1KD tx 0%, HT1080NT lethal -7%, HepG2 tox -37%, TDP1 cell noCPT inconclusive, TGFb inhibitor inconclusive and DT40 TDP1 CPT inconclusive.
`Cn1c(OCc2ccc3c(c2)OCO3)nc2c1c(=O)n(Cc1cccc(Cl)c1)c(=O)n2C` gave HT1080 IDH1KD tx 3%, HT1080NT lethal 5%, HepG2 tox 10%, TDP1 cell noCPT 10µM*, TGFb inhibitor 16% and DT40 TDP1 CPT inconclusive.
`CN(C)c1ccnc2sc3c(NCC(O)CO)ncnc3c12` (configuration not stated) gave HT1080 IDH1KD tx 0%, HT1080NT lethal 3%, HepG2 tox -4%, TDP1 cell noCPT inconclusive, TGFb inhibitor 4% and DT40 TDP1 CPT -6%.
For CCCC(=O)Nc1ccc(NC(=O)Cc2ccccc2)cn1 the results were HT1080 IDH1KD tx -1%, HT1080NT lethal 9%, HepG2 tox -4%, TDP1 cell noCPT 1%, TGFb inhibitor -19% and DT40 TDP1 CPT -4%.
CCCCCOc1ccc(Br)cc1CSC(=N)N was read as HT1080 IDH1KD tx inconclusive, HT1080NT lethal inconclusive, HepG2 tox -102%, TDP1 cell noCPT 2.3µM*, TGFb inhibitor inconclusive and DT40 TDP1 CPT 5.2µM*.
COc1ccc(N/C=C2\CCc3ccccc3C2=O)cc1 was read as HT1080 IDH1KD tx inconclusive, HT1080NT lethal inconclusive, HepG2 tox 11µM*, TDP1 cell noCPT inconclusive, TGFb inhibitor -30% and DT40 TDP1 CPT inconclusive.
Screening O=C(c1cccc(S(=O)(=O)N2CCCCC2)c1)N(CCc1ccccc1)Cc1ccccc1 returned HT1080 IDH1KD tx -2%, HT1080NT lethal -3%, HepG2 tox -6%, TDP1 cell noCPT inconclusive, TGFb inhibitor inconclusive and DT40 TDP1 CPT 18µM*.
CC(C)c1ccc(N2C(=O)CSC23C(=O)N(Cc2ccccc2)c2ccccc23)cc1 (configuration not stated) was read as HepG2 tox 15% and TGFb inhibitor 29%.
Screening COc1ccc(CNC(=O)c2cn(Cc3ccccc3F)c(=O)s2)cc1 returned HT1080 IDH1KD tx -2%, HT1080NT lethal 1%, HepG2 tox -1%, TDP1 cell noCPT inconclusive, TGFb inhibitor inconclusive and DT40 TDP1 CPT inconclusive.
